Data taken from ChEMBL document CHEMBL3988442, “University of Dundee, Small-Polar-MMV Screening Library” (2021).
For some assays here: Entries with a potency or affinity are not part of this list.

Assays:
Parameters in all cases: scale not given: direction of the effect not stated beside the values
[1] = target: Protein translocase subunit SecA (Escherichia coli (strain K12)) (UniProt P10408); test: Assay to Identify E. coli SecA ATPase Inhibitors; format: functional; conditions: 30 µM
[2] = target: T1, Ubiquitin-activating enzyme e1, putative (Leishmania donovani (strain BPK282A1)) (UniProt E9BSI1); test: Leishmania donovani Ubiquitin Activating Enzyme (LdE1); format: functional; conditions: 30 µM
T1 sequence (whole entry): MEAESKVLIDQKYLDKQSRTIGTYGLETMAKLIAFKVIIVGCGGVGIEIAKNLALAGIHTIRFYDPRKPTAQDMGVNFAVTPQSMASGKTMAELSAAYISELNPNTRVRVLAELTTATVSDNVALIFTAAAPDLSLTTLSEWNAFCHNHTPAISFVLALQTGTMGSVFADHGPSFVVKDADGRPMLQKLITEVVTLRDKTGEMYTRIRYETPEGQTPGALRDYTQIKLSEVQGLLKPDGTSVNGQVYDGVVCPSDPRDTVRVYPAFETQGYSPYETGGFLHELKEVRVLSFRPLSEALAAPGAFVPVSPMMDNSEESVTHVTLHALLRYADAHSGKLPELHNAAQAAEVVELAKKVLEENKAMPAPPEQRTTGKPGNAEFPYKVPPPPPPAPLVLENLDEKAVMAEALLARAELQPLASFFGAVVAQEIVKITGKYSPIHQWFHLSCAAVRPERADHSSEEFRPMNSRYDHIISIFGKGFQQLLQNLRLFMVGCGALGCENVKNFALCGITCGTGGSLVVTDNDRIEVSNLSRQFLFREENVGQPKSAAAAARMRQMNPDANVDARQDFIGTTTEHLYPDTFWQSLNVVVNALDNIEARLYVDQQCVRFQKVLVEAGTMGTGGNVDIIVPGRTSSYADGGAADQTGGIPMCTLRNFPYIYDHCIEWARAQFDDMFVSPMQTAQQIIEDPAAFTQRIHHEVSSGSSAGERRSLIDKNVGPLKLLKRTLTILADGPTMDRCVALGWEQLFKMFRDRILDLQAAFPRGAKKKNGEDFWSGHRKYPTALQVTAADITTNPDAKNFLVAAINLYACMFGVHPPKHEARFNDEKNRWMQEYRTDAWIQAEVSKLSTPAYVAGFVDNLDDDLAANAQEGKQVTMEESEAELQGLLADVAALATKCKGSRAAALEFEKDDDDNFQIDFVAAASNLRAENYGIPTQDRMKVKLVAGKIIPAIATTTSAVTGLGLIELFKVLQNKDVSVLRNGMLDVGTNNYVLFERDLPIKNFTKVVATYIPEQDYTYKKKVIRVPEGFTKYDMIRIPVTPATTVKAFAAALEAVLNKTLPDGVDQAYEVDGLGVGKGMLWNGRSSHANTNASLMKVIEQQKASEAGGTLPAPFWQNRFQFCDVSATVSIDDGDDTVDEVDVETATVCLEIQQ

[3] = target: Sialic acid-binding Ig-like lectin 9 (Homo sapiens) (UniProt Q9Y336); test: Hs-Siglec9 ALPHAscreen SOP 20170721; conditions: 10 µM
Sequence of Sialic acid-binding Ig-like lectin 9 (Homo sapiens) (Q9Y336 whole entry): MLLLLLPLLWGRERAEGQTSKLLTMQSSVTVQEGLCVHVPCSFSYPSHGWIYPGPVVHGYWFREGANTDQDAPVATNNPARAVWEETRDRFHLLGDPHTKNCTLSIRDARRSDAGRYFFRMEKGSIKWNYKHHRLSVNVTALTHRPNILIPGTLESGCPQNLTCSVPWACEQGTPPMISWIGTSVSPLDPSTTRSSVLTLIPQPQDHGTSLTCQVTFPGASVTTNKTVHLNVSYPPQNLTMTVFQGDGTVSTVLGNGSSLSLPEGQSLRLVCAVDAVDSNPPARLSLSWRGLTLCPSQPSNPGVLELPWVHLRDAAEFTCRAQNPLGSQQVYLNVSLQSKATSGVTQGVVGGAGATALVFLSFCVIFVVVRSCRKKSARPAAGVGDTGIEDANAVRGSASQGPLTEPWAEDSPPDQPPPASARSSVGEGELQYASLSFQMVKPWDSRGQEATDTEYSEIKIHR

[4] = system: Trypanosoma cruzi; test: Trypanosoma cruzi phosphomannomutase and mannose-1-phosphate guanylyltransferase assay; format: functional; conditions: 10 µM
[5] = target: T2, Arginase-2, mitochondrial (Homo sapiens) (UniProt P78540); test: in vitro enzyme assay to detect the production of urea directly proportional to the activity of Arginase II; format: functional; conditions: 33.3 µM; also: in the data most compounds retested in dose-response had high values
T2 sequence (whole entry): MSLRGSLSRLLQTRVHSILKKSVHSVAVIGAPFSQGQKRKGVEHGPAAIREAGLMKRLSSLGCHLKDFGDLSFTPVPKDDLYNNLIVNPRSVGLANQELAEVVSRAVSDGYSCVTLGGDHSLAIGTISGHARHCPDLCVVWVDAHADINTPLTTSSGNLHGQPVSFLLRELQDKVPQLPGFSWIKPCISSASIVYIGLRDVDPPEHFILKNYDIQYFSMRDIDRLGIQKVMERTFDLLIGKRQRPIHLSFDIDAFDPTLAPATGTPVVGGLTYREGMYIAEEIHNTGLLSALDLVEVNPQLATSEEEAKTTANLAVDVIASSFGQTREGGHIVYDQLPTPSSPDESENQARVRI

[6] = target: T3, Proteasome subunit beta (Trypanosoma cruzi) (UniProt O96673); test: Trypanosoma cruzi proteasome chymotrypsin-like activity (TcProtChymo) assay.; also: in the data most compounds retested in dose-response had high values; format: functional; conditions: 9.37 µM
T3 sequence (whole entry): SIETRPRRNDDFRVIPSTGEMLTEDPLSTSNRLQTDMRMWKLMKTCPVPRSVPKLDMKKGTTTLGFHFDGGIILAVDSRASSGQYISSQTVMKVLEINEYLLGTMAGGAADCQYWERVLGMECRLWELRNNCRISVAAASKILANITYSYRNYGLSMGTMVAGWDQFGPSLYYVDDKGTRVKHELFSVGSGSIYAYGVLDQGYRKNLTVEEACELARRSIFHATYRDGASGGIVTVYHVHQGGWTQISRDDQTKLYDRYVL

[7] = species: Homo sapiens; test: To identify inhibition of the IFN signalling (Jak-Stat) pathway via expression of an eGFP reporter gene under the control of an IFN-stimulated response element (ISRE) containing MxA promoter.; format: functional; conditions: 30 µM
[8] = target: T4, Tyrosyl-tRNA synthetase, putative (Trypanosoma cruzi (strain CL Brener)) (UniProt Q4DSP6); test: Trypanosoma cruzi tyrosyl tRNA synthetase (TcYRS) _High Tyrosine SOP; format: functional; conditions: 30 µM; also: in the data most compounds retested in dose-response had high values
T4 sequence (whole entry): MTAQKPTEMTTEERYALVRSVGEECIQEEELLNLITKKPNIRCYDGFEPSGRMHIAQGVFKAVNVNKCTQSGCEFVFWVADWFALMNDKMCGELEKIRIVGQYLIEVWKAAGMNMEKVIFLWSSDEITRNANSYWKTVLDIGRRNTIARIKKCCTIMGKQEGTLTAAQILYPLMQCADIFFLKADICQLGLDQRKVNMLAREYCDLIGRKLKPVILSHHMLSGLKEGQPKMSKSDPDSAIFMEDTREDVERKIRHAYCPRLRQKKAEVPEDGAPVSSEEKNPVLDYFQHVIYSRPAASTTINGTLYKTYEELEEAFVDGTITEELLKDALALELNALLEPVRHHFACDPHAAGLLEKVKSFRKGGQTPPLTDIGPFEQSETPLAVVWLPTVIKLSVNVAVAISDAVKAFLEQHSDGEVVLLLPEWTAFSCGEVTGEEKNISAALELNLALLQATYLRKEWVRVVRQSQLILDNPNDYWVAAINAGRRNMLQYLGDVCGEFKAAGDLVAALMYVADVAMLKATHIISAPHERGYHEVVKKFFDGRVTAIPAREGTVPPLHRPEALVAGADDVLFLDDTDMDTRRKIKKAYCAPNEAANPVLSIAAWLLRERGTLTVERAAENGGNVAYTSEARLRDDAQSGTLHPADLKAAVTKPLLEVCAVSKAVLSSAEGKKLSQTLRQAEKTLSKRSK

[9] = target: T4, Tyrosyl-tRNA synthetase, putative (Trypanosoma cruzi (strain CL Brener)); test: Trypanosoma cruzi tyrosyl tRNA synthetase (TcYRS) SOP; format: functional; conditions: 30 µM
[10] = target: Chromo domain-containing protein 1 (Saccharomyces cerevisiae (strain ATCC 204508 / S288c) (Baker's yeast)) (UniProt P32657); test: ScCHD-1 Enzyme Inhibition Assay; format: functional; conditions: 30 µM; also: in the data most compounds retested in dose-response had high values
Sequence of Chromo domain-containing protein 1 (Saccharomyces cerevisiae (strain ATCC 204508 / S288c) (Baker's yeast)) (P32657 whole entry, the tested form may be a part): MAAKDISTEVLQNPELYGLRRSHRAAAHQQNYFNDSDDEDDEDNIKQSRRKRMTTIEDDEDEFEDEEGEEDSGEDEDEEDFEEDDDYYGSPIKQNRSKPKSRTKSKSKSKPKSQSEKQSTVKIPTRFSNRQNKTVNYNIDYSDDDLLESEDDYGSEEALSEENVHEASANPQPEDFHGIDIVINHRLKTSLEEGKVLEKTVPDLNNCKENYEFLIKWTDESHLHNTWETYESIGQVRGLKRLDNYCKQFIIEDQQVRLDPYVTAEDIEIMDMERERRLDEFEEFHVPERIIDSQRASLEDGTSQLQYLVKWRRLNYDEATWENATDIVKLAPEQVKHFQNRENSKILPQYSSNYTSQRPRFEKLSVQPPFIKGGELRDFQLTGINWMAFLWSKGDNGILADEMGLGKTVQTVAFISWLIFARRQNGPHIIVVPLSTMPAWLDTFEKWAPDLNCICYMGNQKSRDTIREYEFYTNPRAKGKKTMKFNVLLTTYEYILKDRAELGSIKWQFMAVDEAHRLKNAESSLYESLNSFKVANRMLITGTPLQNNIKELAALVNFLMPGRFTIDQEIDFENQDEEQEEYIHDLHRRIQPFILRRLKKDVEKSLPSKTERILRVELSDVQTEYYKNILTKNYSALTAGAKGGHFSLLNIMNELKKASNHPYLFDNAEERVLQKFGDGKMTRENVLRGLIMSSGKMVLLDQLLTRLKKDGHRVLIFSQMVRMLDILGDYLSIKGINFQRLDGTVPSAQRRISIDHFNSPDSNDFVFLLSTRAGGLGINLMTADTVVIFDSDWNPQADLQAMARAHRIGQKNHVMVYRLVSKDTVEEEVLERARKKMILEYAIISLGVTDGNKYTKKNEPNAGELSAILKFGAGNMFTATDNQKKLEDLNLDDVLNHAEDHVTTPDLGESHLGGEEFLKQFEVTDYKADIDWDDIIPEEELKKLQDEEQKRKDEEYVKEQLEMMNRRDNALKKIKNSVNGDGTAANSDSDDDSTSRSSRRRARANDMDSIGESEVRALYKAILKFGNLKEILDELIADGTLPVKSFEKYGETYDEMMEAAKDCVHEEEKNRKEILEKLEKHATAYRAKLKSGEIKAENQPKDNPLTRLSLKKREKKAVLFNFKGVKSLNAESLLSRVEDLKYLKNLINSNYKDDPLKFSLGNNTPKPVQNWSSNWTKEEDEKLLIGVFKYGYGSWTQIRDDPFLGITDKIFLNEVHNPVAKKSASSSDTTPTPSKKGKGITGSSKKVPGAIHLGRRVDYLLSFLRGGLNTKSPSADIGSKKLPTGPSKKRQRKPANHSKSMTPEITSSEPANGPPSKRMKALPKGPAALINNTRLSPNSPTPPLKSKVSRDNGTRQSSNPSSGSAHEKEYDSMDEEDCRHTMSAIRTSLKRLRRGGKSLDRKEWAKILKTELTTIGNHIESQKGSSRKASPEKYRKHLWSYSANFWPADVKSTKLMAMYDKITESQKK

Sequence of Protein translocase subunit SecA (Escherichia coli (strain K12)) (P10408 whole entry): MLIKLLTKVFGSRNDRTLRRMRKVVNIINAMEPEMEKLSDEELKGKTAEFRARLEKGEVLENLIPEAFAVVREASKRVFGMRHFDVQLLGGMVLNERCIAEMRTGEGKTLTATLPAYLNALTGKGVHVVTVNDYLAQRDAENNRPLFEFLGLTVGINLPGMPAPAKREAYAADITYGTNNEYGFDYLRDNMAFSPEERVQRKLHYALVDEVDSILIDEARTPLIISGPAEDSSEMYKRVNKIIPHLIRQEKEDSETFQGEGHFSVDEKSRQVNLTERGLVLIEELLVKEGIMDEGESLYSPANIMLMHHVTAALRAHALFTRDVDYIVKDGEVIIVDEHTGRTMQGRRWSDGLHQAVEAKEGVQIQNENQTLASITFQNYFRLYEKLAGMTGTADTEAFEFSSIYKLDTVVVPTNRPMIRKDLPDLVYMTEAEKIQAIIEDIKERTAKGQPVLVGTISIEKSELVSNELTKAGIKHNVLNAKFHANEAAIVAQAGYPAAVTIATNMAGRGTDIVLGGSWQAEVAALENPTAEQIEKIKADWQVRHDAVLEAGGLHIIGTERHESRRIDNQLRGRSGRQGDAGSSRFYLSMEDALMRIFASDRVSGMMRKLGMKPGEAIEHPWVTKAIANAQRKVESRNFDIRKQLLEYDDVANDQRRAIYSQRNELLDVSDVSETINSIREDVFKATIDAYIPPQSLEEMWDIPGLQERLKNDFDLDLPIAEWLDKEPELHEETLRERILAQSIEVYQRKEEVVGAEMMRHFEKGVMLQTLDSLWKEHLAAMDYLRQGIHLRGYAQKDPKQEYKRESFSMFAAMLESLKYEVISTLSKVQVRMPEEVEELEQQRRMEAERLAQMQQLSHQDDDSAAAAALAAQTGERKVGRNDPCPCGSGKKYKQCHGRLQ

Compound	Percent Effect [1] [%]	Percent Effect [2] [%]	Percent Effect [3] [%]	Percent Effect [4] [%]	Percent Effect [5] [%]	Percent Effect [6] [%]	Percent Effect [7] [%]	Percent Effect [8] [%]	Percent Effect [9] [%]	Percent Effect [10] [%]
Cc1cc(C)n(CCC(=O)N2CCCC(n3cncn3)C2)n1 (stereo not given)	-6.39	10.7	6.15	2.01	-3.99	5.68	-5.14	5.79	15.4	-9.86
Cc1cc(NC(=O)C(C)N2CCCN(c3nccs3)CC2)on1 (stereo not given)	-5.38	7.69	6.57	1.03	5.74	7.08	12.4	0.478	8.43	6.1
O=c1c2ccccc2nc2n1C(CSc1ccc(Cl)cc1Cl)CN2 (stereo not given)	-1.78	19.5	-1.05	-1.31	5.94	13.3	32.9	1.93	10	-2.41
CC(C)N1CCCC2(CCN(C(=O)CCCn3cncn3)C2)C1=O (stereo not given)	-5.4	5.41	6.04	7.27	-1.75	15.1	19.6	7.98	12.2	-6.32
CCc1nc(CC(=O)N2CCCC2Cn2cccn2)cs1 (stereo not given)	-2.88	2.67	6.12	0.402	4.43	6.19	-17.2	2.63	7.69	-10
O=c1[nH][nH]cc1-c1ccnc(NCCN2CCCC2)n1	3.78	10.7	-2.82	-4.82	-8.87	7.38	13.2	-4.74	-5.13	-14.5
Cc1ccc(-c2cc(CN3CCOC(Cn4cncn4)C3)on2)cc1 (stereo not given)	-2.91	5.2	4.78	-0.56	-1.43	1.4	12.8	10.8	18.8	-5.72
O=C1C[C@H]2[C@@H](CCN2C(=O)Cc2cccs2)N1Cc1cccnc1	-6.6	9.09	-0.0705	-1.31	-4.11	13.7	8.33	6.76	7.5	-3.4
